Drawing on PubChem BioAssay AID1745847 (National Center for Advancing Translational Sciences (NCATS), 2022), this text covers Potency and activity change, negative = inhibition for 23 molecules.

Molecules are shown by their SMILES. About 670 (32%) of roughly 2,100 compounds were called active. Another 50% or so got no clear call; they are omitted. This is one part of the list. A number with no mark means an inactive call. The call rests on the fitted dose curve; in most records, active means well fitted inhibition curve with a large enough effect; inconclusive means small, poorly fitted or top-dose-only effect; inactive means no such curve, though single readings can be large or run the other way.
On the % scale 0 is the no-effect control and ±100 the full control effect; potency means the concentration at half of the fitted maximal effect.

The assay in a line: CMV-Luciferase Counterscreen for Inhibitors of ATXN expression. Further: nearly all actives have a fitted effect of over 55% in size. Particulars: HEK-293 CMV-luciferase reporter, luminescence, 24 h; series mostly up to 57.5 µM. (A counterscreen serves to expose hits that act by an unwanted route or on another target.)
Take `Cc1ccsc1/C=C/C1=Cc2c(sc(NC(=O)CSc3n[nH]c(N)n3)c2C#N)C(C)(C)C1`: the Potency result was “inactive”.

`Cn1c(SCC(=O)Nc2cc(Cl)cc(Cl)c2)nnc1-c1ccc2nonc2c1`: the activity change, negative = inhibition is -10.7% [at 11.4 µM].

With `N#CC1=C(N)N2C(=C(C#N)C1c1cccc(Br)c1)Nc1ccccc12` (stereo not drawn), the Potency is 3.55 µM (active).

Turning to `NC(=O)Cn1c(=O)n(CCc2ccccc2)c(=O)c2c3c(sc21)CCCC3`, the Potency entry is “inactive”.

Regarding `CCN(CC)c1ccc(/C=N/NC(=O)CCC(=O)NCc2ccccc2)c(O)c1`, the Potency is 3.16 µM (active).

For `N=c1n(CCCOc2ccccc2Cl)c2ccccc2n1CC(N)=O`, the Potency result was “inactive”.

For `COc1ccc(CC(N)c2csc(NC(=O)c3cc(C(C)(C)C)nn3Cc3ccccc3)n2)cc1` (stereo not drawn), the activity change, negative = inhibition was -13.8% [at 11.4 µM].

Regarding `O=C(Nc1c(Cl)cccc1Cl)Oc1cccc2cccnc12`, the Potency was 10 µM (active).

As for `CCN1CCN(c2ccc(S(=O)(=O)N3CCCCC3)cc2NC(=O)/C=C/c2ccc([N+](=O)[O-])cc2)CC1`, the activity change, negative = inhibition was -17.9% [at 11.4 µM].

Regarding `CCn1c2ccccc2c2cc(/C=N/NC(=O)c3ccncc3)ccc21`, the Potency was 2.82 µM (active).

As to `COc1cc(-c2cc3nc(NCc4cccc(Cl)c4)ccn3n2)cc(OC)c1OC`, the Potency is 3.55 µM (active).

As to `CC(C)(C)S(=O)(=O)/C(C#N)=N/Nc1ccc(Cl)cc1`, the Potency was 7.94 µM (active).

As for `CN(C)CCOc1ccc(-c2c(-c3ccccc3)sc3ccccc23)cc1`, the Potency is 22.4 µM (active).

For `NNc1ncnc2scc(-c3ccc(Cl)cc3)c12`, the Potency is 25.1 µM (active).

For `Cc1ccc2c(c1)-c1c(cnn1CC(=O)N1CCCN(Cc3ccccc3F)C1)CO2`, the activity change, negative = inhibition was -25.8% [at 11.4 µM].

For the molecule `COc1cc2c3nnc(-c4ccc(F)cc4)c-3cn(Cc3ccc(C)cc3)c2cc1OC`, the Potency entry is “inactive”.

On to `O=C(c1ccco1)N1CCN(c2ccnc3cc(Cl)ccc23)CC1`, for which the Potency was 14.1 µM (active).

In the case of `Cc1cc(=O)[nH]c(N=N/C(=N/Nc2ccccc2C)c2ccccc2)n1`, the Potency is 1.58 µM (active).

In the case of `Cc1ccc(-c2cc(C(=O)N/N=C/c3ccccc3O)n[nH]2)o1`, the Potency was 15.8 µM (active).

In the case of `CC[C@]12c3[nH]c4ccc(Cl)cc4c3CCN1C(=O)[C@@H](CC(=O)NCC13CC4CC(CC(C4)C1)C3)C[C@@H]2C(=O)N1CCN(C(=O)C2CC2)CC1`, the Potency was 14.1 µM (active).

As for `CN(C)CCNc1ncnc2c1ncn2[C@H]1CN(Cc2ccc(-c3ccccc3)cc2)C[C@@H](CO)O1`, the Potency entry is “inactive”.

With `CCN(CC)CCNC(=O)c1ccc(NC(=O)c2ccccc2-c2ccc(C(F)(F)F)cc2)cc1`, the Potency result was “inactive”.

As to `Cc1cc(C)c(S(=O)(=O)/N=C2\C=C(Nc3ccc(C(=O)O)cc3)C(=O)c3ccccc32)c(C)c1`, the Potency is 1.58 µM (active).
